The supplement of paper PMC11732987, “Enantioselective OTUD7B fragment discovery through chemoproteomics screening and high-throughput optimisation” (Communications Chemistry, 2025)

Experiments:
Assay in all cases: log2 ratio of Biotin-Ahx-Ub-VS probe labelling (fragment/DMSO); higher = less target engagement (more negative = stronger competition), active = hit call of the paper (q ≤ 0.05, log2 ratio ≤ -1)
Conditions in all cases: compound concentration: 200 uM; treatment time: 3 h
USP19 = molecular target: T1, USP19 (UniProt O94966)
T1 sequence (whole entry): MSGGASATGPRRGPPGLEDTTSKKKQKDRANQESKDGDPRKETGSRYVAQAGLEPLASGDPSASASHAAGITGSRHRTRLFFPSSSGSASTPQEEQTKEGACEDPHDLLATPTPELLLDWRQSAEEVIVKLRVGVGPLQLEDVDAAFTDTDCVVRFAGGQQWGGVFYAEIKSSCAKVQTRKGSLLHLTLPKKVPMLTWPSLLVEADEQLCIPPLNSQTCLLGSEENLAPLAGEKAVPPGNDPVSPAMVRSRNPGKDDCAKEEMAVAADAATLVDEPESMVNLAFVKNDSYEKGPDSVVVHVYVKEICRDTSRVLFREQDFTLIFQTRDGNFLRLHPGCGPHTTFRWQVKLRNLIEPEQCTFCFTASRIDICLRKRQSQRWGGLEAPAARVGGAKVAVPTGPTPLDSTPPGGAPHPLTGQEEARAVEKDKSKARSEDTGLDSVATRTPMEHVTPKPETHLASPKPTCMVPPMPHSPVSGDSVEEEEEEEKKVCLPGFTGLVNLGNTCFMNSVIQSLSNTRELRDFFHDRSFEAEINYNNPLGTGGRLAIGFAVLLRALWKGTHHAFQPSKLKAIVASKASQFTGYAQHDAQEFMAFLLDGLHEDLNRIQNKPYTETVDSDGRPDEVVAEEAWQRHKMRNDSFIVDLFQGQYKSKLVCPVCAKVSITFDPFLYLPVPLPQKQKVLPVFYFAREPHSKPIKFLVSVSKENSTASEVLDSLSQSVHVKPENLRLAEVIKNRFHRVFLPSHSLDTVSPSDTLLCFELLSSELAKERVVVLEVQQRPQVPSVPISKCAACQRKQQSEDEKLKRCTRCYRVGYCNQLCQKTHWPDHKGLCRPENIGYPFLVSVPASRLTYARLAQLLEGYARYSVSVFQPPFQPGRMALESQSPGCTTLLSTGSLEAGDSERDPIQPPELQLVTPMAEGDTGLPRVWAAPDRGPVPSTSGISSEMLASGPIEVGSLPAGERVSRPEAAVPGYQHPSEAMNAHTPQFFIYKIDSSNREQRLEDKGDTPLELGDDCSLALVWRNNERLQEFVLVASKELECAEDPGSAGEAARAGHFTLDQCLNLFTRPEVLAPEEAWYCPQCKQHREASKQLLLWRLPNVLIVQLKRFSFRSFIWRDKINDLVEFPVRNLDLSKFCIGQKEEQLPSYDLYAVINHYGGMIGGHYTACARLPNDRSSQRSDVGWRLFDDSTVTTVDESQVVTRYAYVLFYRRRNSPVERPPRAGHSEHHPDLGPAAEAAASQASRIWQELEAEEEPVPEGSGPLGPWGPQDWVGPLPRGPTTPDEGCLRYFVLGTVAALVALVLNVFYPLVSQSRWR
Outline: (§1)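 Average log2 ratios of fragment over vehicle were obtained by unpaired t-test from global-median-normalised Spectronaut label-free quantities. Proteins with ≥2 unique peptides were included. HEK293T lysate (495 µg per sample) was treated in triplicate with fragment at 200 µM or vehicle for 3 h, then with Biotin-Ahx-Ub-VS at 0.5 µM final for 1 h, and labelled DUBs were NeutrAvidin-enriched and run by diaPASEF LC-MS/MS.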

USP24 = USP24 (UniProt Q9UPU5)
Outline: as §1

USP25 = molecular target: T2, USP25 (UniProt Q9UHP3)
T2 sequence (whole entry): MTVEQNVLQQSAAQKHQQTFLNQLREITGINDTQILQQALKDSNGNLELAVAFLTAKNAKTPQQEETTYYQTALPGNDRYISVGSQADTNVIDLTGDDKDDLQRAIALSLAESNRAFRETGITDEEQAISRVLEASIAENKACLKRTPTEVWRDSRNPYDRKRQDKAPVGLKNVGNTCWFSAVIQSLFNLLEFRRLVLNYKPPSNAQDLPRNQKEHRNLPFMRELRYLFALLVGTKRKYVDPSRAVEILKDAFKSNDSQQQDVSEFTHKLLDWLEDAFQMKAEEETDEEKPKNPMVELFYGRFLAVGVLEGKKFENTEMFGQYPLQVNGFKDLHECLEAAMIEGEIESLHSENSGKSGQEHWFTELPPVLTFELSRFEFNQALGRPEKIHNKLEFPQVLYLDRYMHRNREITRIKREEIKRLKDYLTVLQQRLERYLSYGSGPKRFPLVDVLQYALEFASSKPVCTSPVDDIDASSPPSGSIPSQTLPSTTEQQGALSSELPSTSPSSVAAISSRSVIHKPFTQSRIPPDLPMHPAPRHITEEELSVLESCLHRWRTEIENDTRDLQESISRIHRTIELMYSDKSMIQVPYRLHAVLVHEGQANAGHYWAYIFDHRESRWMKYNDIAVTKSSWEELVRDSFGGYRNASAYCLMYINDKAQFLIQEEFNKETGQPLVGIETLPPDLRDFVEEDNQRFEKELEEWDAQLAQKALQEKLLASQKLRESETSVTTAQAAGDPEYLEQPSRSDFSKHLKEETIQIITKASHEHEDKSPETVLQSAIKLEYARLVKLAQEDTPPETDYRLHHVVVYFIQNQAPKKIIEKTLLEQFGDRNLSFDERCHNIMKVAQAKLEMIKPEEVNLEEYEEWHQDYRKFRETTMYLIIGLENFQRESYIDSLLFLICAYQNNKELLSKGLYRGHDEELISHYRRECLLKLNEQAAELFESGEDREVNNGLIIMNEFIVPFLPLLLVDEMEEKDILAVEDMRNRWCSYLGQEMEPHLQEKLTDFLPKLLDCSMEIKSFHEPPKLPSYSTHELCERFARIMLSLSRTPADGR
Outline: as §1

USP28 = molecular target: T3, USP28 (UniProt Q96RU2)
T3 sequence (whole entry): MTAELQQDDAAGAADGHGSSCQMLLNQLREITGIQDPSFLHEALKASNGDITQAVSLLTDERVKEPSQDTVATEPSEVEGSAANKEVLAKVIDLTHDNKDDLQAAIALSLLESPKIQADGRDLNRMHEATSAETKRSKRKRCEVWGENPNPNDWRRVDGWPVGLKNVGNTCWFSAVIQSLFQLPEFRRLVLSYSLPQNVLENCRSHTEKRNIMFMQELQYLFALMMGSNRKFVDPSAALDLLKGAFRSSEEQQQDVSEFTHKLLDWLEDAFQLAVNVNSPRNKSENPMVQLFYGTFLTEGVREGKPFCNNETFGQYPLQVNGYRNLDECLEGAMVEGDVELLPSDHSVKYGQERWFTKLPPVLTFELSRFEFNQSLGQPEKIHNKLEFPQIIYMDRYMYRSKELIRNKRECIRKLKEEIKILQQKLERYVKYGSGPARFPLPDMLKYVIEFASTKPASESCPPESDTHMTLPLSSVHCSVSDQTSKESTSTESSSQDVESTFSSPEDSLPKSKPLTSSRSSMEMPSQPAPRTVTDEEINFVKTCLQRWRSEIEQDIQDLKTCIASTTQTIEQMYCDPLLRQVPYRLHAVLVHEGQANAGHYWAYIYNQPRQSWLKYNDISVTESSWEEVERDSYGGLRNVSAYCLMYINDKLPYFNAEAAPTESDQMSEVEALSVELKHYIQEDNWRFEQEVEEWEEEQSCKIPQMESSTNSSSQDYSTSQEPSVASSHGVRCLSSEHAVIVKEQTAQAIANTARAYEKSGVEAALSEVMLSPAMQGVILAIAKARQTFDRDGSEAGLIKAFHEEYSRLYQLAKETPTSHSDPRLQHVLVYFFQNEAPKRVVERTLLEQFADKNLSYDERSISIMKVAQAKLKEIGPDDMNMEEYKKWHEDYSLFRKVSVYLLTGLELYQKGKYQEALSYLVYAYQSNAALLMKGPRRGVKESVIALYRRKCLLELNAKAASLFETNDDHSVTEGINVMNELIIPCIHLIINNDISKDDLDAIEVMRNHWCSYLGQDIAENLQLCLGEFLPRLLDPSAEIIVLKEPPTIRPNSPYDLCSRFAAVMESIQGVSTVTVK
Outline: as §1

Measured: log2 ratio of Biotin-Ahx-Ub-VS probe labelling

Chain of USP24 (Q9UPU5 whole entry): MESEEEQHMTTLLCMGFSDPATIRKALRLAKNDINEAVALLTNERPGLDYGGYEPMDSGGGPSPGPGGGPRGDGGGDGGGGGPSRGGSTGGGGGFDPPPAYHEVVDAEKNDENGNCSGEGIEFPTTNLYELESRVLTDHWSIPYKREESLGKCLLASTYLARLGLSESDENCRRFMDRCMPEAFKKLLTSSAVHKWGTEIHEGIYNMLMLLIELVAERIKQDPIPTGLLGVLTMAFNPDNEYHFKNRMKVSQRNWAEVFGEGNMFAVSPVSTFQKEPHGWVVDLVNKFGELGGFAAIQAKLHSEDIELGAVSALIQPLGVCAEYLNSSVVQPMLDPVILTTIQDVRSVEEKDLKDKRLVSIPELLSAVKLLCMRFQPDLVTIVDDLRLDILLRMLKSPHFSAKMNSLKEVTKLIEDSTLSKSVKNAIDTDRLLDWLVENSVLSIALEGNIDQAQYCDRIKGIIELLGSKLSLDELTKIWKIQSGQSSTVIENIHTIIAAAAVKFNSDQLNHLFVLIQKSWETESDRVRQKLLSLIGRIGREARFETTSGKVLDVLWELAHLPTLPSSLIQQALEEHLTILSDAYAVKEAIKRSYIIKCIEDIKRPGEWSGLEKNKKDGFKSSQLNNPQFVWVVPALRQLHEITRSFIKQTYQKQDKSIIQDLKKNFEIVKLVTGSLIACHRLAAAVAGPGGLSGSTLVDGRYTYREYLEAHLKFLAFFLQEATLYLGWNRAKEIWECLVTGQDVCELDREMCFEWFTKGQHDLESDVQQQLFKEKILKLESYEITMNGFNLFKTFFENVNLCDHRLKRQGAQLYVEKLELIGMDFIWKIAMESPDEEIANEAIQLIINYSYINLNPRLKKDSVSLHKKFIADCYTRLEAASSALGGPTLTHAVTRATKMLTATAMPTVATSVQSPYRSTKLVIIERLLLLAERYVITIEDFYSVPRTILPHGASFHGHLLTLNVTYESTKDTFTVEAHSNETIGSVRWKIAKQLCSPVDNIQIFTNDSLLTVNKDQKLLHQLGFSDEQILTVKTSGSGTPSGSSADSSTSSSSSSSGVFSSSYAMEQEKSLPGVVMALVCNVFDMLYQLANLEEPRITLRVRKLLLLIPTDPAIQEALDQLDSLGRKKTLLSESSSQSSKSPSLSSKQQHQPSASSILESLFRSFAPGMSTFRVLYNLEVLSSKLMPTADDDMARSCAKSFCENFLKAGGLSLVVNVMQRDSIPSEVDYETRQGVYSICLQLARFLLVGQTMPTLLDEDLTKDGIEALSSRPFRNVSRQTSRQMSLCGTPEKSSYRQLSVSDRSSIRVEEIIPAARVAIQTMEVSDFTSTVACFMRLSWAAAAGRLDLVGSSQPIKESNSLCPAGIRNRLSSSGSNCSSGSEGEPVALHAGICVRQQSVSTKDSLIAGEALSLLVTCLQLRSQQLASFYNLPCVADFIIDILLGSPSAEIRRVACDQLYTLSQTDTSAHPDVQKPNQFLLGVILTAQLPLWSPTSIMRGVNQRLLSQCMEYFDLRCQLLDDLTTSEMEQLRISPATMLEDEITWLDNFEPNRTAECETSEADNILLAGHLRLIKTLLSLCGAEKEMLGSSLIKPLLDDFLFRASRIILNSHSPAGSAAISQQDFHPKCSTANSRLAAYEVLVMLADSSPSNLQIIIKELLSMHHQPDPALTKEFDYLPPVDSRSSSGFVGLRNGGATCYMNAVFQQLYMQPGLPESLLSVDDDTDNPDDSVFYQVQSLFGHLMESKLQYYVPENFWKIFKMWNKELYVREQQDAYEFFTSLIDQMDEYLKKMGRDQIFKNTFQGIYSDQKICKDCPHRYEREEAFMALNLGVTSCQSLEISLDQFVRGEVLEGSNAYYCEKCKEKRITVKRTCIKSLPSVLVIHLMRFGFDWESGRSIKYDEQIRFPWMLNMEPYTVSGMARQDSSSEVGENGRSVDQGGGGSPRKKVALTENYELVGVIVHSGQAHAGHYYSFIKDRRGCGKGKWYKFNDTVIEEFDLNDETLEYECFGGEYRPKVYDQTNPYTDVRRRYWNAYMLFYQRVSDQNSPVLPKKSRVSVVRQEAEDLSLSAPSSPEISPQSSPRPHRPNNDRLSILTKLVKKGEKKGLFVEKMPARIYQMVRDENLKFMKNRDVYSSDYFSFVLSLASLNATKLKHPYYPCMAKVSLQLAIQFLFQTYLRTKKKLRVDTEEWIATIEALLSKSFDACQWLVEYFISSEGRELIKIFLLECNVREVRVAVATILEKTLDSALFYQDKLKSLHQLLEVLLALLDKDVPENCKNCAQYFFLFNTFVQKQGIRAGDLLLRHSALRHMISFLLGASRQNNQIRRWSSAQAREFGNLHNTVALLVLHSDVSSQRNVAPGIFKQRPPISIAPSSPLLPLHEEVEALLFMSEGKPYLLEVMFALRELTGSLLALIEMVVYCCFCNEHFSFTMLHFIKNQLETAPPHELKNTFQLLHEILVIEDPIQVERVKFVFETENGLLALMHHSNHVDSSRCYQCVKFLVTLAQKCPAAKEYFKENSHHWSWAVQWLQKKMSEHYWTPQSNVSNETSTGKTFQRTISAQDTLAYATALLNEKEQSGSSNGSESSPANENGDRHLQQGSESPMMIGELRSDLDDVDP

NC(=O)C1CCCCN1C(=O)CCl (centres undefined)
inactive: USP19 -0.231 | USP24 -0.241 | USP25 -0.267 | USP28 -0.652
